Measurements taken from paper PMC12136788.
Over roughly 24,000 sequences, “enrichment r” has its median near 0.99; the highest 2% begin near 3.7. These entries were drawn from the full list.

T1: UNK ZnF1-3 (human, UniProt Q9C0B0 31-174)
T1 sequence: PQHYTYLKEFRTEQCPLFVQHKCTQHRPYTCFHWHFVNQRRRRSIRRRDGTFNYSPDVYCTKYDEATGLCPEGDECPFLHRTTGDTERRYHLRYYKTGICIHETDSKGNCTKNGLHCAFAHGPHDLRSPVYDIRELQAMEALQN

B1: chr3:49066234:49066235:-_ENSG00000178035_ENST00000326739|hu_hu|FALSE|FALSE (ssRNA)
RNA: GGGAGUUCUACAGUCCGACGAUCAGAAGUCAGGUCCACCUGGUCUGCAGUGAAGUCGAUGUACCCAGGGAGAAUGAGAAAGUCAUUGUAGGUGAGGCCGUCUCCGCAGUUGAAGAGCUGCUGUGCUGUGAGUCCGUCGUCUGGCAACAGAGGAUUGAGCAUCA
B2: chr8:87366250:87366251:-_ENSMUSG00000003814_ENSMUST00000003912|mus_mus|FALSE|FALSE (ssRNA)
RNA: GGGAGUUCUACAGUCCGACGAUCGAGCAGAUGAAAUCUCAAGCCUAGGGCUUCUCCUCUACACCCCUGUUCCUAGAGUUGGAGGGUAGUGACCAAAAGAUGGAGAAAGGGAGGGACAGAAGGAAAAGAUGUUGAUUCAAAAAUCAACAGAGGAUUGAGCAUCA
B3: chr7:75932113:75932114:+_ENSG00000106211_ENST00000248553|hu_hu|hu_hu_hu_mus_False|28_98 (ssRNA)
RNA: GGGAGUUCUACAGUCCGACGAUCCUGCGACCACUCAUCCGGCAGCCGGGGCACCCCGAAAGCUUGAUCGAAGAGGCGGCUGUGUGCAGGGUACCAGUCCCGGAAUGCCCAGCUGGGCGGGCUCCGCAGCAGCGAGAAGGGCACCAACAGAGGAUUGAGCAUCA
B4: chr4:88367131:88367132:-_ENSMUSG00000070923_ENSMUST00000094993|mus_hu|motif|central (ssRNA)
RNA: GGGAGUUCUACAGUCCGACGAUCUUGGUAAUUGCUAGCUUCCAAAAGCAAAUUCACGCAGGUAUUGUCUGUUCUCAUGAAAUCGGCUGUCUGCACGUAAUUGAUGAGAUCCUGUGGUGUCAUCAGUGGAAAUCGAAUAUUCUUCAACAGAGGAUUGAGCAUCA
B5: chr8:104447970:104447971:+_ENSG00000164934_ENST00000297579|hu_hu|hu_hu_hu_mus_False|48_108 (ssRNA)
RNA: GGGAGUUCUACAGUCCGACGAUCAUAUACCUCCCUGCUUCGGCUCUUGUCCACAGGAAAGAUUCUAAUAGACUUAUCAAAGCUGGCAGACACAAACUCCUUCCCAGUGGGAGAGUAGUCCACAUCAAGUACUGCAGACACGUGCAACAGAGGAUUGAGCAUCA
B6: 31532532_31534450_220_CDS_ENSG00000082213_ENST00000325366|human|control|control (ssRNA)
RNA: GGGAGUUCUACAGUCCGACGAUCGAAAUGUAAAAAACUUACAUUACUGGCAGGAAGAUGCUUUGAGCCUAUGGCCCGGUAUAUAAAGGGUAGAACCUCCUGAUGAUCCUCCACCACCCACACUGGGAGCUUGGGGUAACGCCGCAACAGAGGAUUGAGCAUCA

Target: T1, UNK ZnF1-3
Assay: nsRBNS (natural sequence RNA bind-n-seq); RBNS binding buffer (assumed for nsRBNS): 25 mM Tris pH 7.5, 150 mM KCl, 3 mM MgCl2, 0.01% Triton X-100, 500 ug/ml BSA, 20 U/ml SUPERase-In, 4 C; UNK is unkempt and MSI1 is Musashi-1; names of the RNAs are library labels; protein concentration not given here; high values mean tight binding

Binder | binding signal
B1 | 1.62 enrichment R
B2 | 1.61 enrichment R
B3 | 0.901 enrichment R
B4 | 0.896 enrichment R
B5 | 1 enrichment R
B6 | 0.807 enrichment R
